Reference: the supplement of paper PMC8975748
Structures can show the parent of a compound that is named as a salt.

System: Saccharomyces cerevisiae BY4741 SeMeCo community
Test: z-score of subpopulation abundance vs DMSO median, subpopulation auxotrophic for HUM; higher = larger share of this subpopulation than in DMSO controls
Settings: 10 µM; 24 h; SM minimal medium; subpopulation (auxotrophy): HUM
Protocol: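 Fluorescent four-plasmid SeMeCo (self-establishing metabolically cooperating S. cerevisiae BY4741 community; plasmids pH-mRuby2, pL-mWasabi, pU-eCFP, pM-TagRFP657) was grown 24 h in minimal SM medium with each Selleck FDA-approved drug at 10 µM in 384-well plates. Cells were fixed and imaged by high-content confocal microscopy. For each auxotrophic subpopulation (and the prototroph), a z-score gives the deviation from the DMSO vehicle-control population median.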

Structure (SMILES)	z-score of subpopulation abundance
CN1C(=O)COc2c(C(=O)NC3CN4CCC3CC4)cc(Cl)cc21 (centres undefined) [Azasetron HCl]	0.35
COc1ccc(C(CN(C)C)C2(O)CCCCC2)cc1 (centres undefined) [Venlafaxine]	0.51
NCCc1c[nH]c2ccc(O)cc12 [Serotonin HCl]	0.18
CC(=O)O[C@H]1C[C@@H]2CC[C@@H]3[C@H](CC[C@@]4(C)[C@H]3C[C@H]([N+]3(C)CCCCC3)[C@@H]4OC(C)=O)[C@@]2(C)C[C@@H]1[N+]1(C)CCCCC1 [Pancuronium dibromide]	-0.72
CN(C)[C@@H]1C(=O)C(C(N)=O)=C(O)[C@@]2(O)C(=O)C3=C(O)c4c(O)ccc(Cl)c4[C@@](C)(O)[C@H]3C[C@@H]12 [Chlortetracycline HCl]	0.05
C[N+]12CCC(CC1)C(OC(=O)C(O)(c1ccccc1)c1ccccc1)C2 (centres undefined) [Clidinium Bromide]	-0.01
Oc1cccc2cccnc12 [8-Hydroxyquinoline]	-0.54
O=C(O[C@H]1C[C@H]2CC[C@@H](C1)[N+]21CCCC1)C(O)(c1ccccc1)c1ccccc1 [Trospium chloride]	-0.32
CC(C)N(CCC(C(N)=O)(c1ccccc1)c1ccccn1)C(C)C (centres undefined) [Disopyramide]	-0.19
COc1ccc(C=O)cc1 [p-Anisaldehyde]	-0.95
O=[N+]([O-])C(Br)(CO)CO [Bronopol]	-0.53
CCOC(=O)Nc1ccc(NCc2ccc(F)cc2)cc1N [Retigabine 2HCl]	0.72
CNC1CC(N)C(O)C(OC2OC(CO)C(O)C3OC4(OC(C(N)CO)C(O)C(O)C4O)OC23)C1O (centres undefined) [Hygromycin B]	-0.41
C=C[C@H]1CN2CC[C@H]1C[C@H]2[C@H](O)c1ccnc2ccccc12 [Cinchonidine]	0.48
Cc1cc(C(C#N)c2ccc(Cl)cc2)c(Cl)cc1NC(=O)c1cc(I)cc(I)c1O (centres undefined) [Closantel]	0.04
CCOC(=O)Nc1ccc(NCc2ccc(F)cc2)cc1N [Retigabine]	-0.05
CC(C)(O)C(Cl)(Cl)Cl [Chlorobutanol]	-0.45

Structure (SMILES)	z-score of subpopulation abundance
CC(NC(C)(C)C)C(=O)c1cccc(Cl)c1 (centres undefined) [Amfebutamone (Bupropion) HCl]	-0.74
C[N+]1(C)[C@@H]2C[C@@H](OC(=O)[C@H](CO)c3ccccc3)C[C@H]1[C@@H]1O[C@@H]12 [Methscopolamine]	0.63
COC(=O)C1=CCCN(C)C1 [Arecoline HBr]	-0.03
CN1[C@@H]2CC[C@H]1C[C@@H](OC(=O)C(CO)c1ccccc1)C2 (some centres undefined) [Atropine sulfate monohydrate]	-0.27
Cc1cc(O)ccc1Cl [Chlorocresol]	-0.26
CN(C)C(=O)Oc1ccc[n+](C)c1 [Pyridostigmine Bromide]	0.11
COc1ccc2[nH]cc(CCN)c2c1 [5-Methoxytryptamine]	0.46
CN1[C@@H]2CC[C@H]1C[C@@H](OC(=O)[C@H](CO)c1ccccc1)C2 [Hyoscyamine]	-0.99
Oc1cc(Cl)ccc1Oc1ccc(Cl)cc1Cl [Triclosan]	-1.9
C[C@H]1O[C@H](O[C@H]2[C@H](O)[C@@H](O)[C@@H](O)[C@H](O)[C@@H]2O)[C@@H](N)C[C@@H]1NC(=N)C(=O)O [Kasugamycin hydrochloride]	-0.14
COc1ccc2c3c([nH]c2c1)C(C)=NCC3 [Harmaline]	-6.26
C[C@@H]1CC[C@H]2[C@@H](C)C(=O)O[C@@H]3O[C@@]4(C)CC[C@@H]1[C@]32OO4 [Artemisinin]	-0.49
CCN(C)C(=O)Oc1cccc([C@H](C)N(C)C)c1 [Rivastigmine]	0.66
CN(C)[C@@H]1C(=O)C(C(N)=O)=C(O)[C@@]2(O)C(=O)C3=C(O)c4c(O)cccc4[C@@](C)(O)[C@H]3[C@H](O)[C@@H]12 [Oxytetracycline (Terramycin)]	-0.11
CC[N+](C)(CC)CCOC(=O)C(O)(c1ccccc1)c1ccccc1 [Methylbenactyzine Bromide]	-0.8
CN[C@@H]1[C@@H](O)[C@@H](O[C@@H]2[C@@H](O)[C@H](O[C@H]3O[C@H]([C@@H](C)O)[C@@H](O)[C@H](O)[C@H]3N)[C@@H](N)C[C@H]2N)OC[C@]1(C)O [Geneticin (G418 Sulfate)]	-0.88
CC[C@@]1(O)C(=O)OCc2c1cc1n(c2=O)Cc2cc3ccccc3nc2-1 [Camptothecin]	-0.54
